Where “and” joins values, the source holds several entries; their conditions need not be identical. Equal entries are not always repeated. The panel holds about 83,000 compounds, 20% with a hit somewhere; the sample as a whole holds those more often.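 Assay: single dose, 48 h. Readout: percent growth (0 = no net growth; negative = cell death). Active: <10.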 Values without a mark were called inactive. Calls of active or inactive are those of the source.

Some test systems named below: DU-145 prostate; K-562 leukemia; MALME-3M melanoma; MDA-MB-231 breast; RXF 393 renal; SF-268 CNS; SF-295 CNS; SF-539 CNS; UACC-257 melanoma; M14 melanoma.
Test in all cases: NCI-60 one-dose screen, 48 h (100 = growth as untreated, 0 = no growth, -100 = all killed)
Common to all, as to conditions: 10 µM unless noted

Consider `O=C(/C=C\c1ccc(Cl)c(Cl)c1)c1ccccc1`, for which the growth in the assay with DU-145 prostate is 84.3% and 109%; with K-562 leukemia, 32.7% and 95.9%; with MALME-3M melanoma, 104% and 115%; in the assay on MDA-MB-231 breast, 108% and 99.7%; in the assay with RXF 393 renal, 86.3% and 110%; with SF-268 CNS, 98.4% and 103%. The growth in the assay on SF-295 CNS is 97.5% and 99.2%; in the assay on SF-539 CNS it was 111% and 110%; in the assay with UACC-257 melanoma, 97.7%; with M14 melanoma, 97.2% and 115%.
Regarding `C/C(=C(\c1ccc(OCCN2CCOCC2)cc1)c1ccc(OC(=O)C2CCCCC2)cc1)c1ccc(Cl)cc1`, the growth was 103% in the assay with DU-145 prostate; 66.1% with K-562 leukemia; 104% in the assay with MALME-3M melanoma; 98.8% in the assay with MDA-MB-231 breast; 94.9% in the assay on RXF 393 renal; 95.8% in the assay with SF-268 CNS. Besides, the growth in the assay on SF-295 CNS is 106%; with SF-539 CNS, 105%; with UACC-257 melanoma it was 99%; with M14 melanoma it was 87.4%.
With `CC1=C2[C@@H](CC1)[C@]1(C)O[C@@](C(C)C)(C[C@H]1OC(=O)CO)[C@H]2OC(=O)C1CC1c1ccccc1` (stereo not given in full), the growth with DU-145 prostate is 100%; in the assay with K-562 leukemia, 67.7%; in the assay on MALME-3M melanoma, 91.7%; in the assay on MDA-MB-231 breast, 89.7%; in the assay on RXF 393 renal, 69.3%; with SF-268 CNS it was 76.2%. Besides, the growth is 67.4% with SF-295 CNS, 101% in the assay on SF-539 CNS, 88.8% in the assay on UACC-257 melanoma and 88.3% in the assay on M14 melanoma.
Take `C=C1C(=O)O[C@H]2[C@H]1CC/C(CNS(=O)(=O)c1ccc3ccccc3c1)=C\CC[C@@]1(C)O[C@@H]21`: the growth in the assay with DU-145 prostate was -85% (active); in the assay with K-562 leukemia, -19.3% (active); in the assay with MALME-3M melanoma, -22.6% (active); with MDA-MB-231 breast, 2.57% (active); with RXF 393 renal, -80.8% (active); in the assay with SF-268 CNS, 51.4%. Besides, the growth in the assay with SF-295 CNS is 71.2%; in the assay with SF-539 CNS, 9.99% (active); in the assay with UACC-257 melanoma it was -54.4% (active); with M14 melanoma, -32.6% (active).
As to `N#C/C(=N\Nc1ccc(Cl)cc1)C(=O)Nc1cc(-c2ccccc2)nn1-c1ccccc1`, the growth with DU-145 prostate was 35%; in the assay on K-562 leukemia it was 12.2%; in the assay on MALME-3M melanoma it was 2.07% (active); in the assay on MDA-MB-231 breast, 24.3%; with RXF 393 renal, 47.1%; in the assay with SF-268 CNS, 19.9%. The growth in the assay on SF-295 CNS is 1.62% (active); in the assay on SF-539 CNS, 52.3%; with UACC-257 melanoma it was 13.2%; in the assay on M14 melanoma it was 35.6%.
`OB(O)c1ccsc1-c1nc2ccc3[nH]ncc3c2c2c1CCCC2`: the growth in the assay on DU-145 prostate was 47.3%; in the assay on K-562 leukemia, 55.9%; in the assay on MALME-3M melanoma, 77.9%; in the assay with MDA-MB-231 breast, 70.3%; in the assay with RXF 393 renal, 19.2%; in the assay with SF-268 CNS, 58.9%. The growth is 69.6% in the assay on SF-295 CNS, 45.2% with SF-539 CNS, 85.5% in the assay with UACC-257 melanoma and 41.4% in the assay with M14 melanoma.
As for `COc1ccc(-c2cc(=O)c3c(O)cc(O)cc3o2)cc1`, the growth with DU-145 prostate was 103% and 97.8%; with K-562 leukemia, 91.5%; in the assay on MALME-3M melanoma it was 113% and 110%; in the assay with MDA-MB-231 breast it was 113% and 91.4%; in the assay on RXF 393 renal, 121% and 116%; in the assay with SF-268 CNS it was 98.5% and 99.4%. In addition, the growth was 101% and 104% in the assay with SF-295 CNS; 94.5% and 105% in the assay on SF-539 CNS; 127% and 126% in the assay with UACC-257 melanoma; 118% and 122% in the assay with M14 melanoma.
With `S=c1nc(CS)[nH]c2ccccc12`, the growth in the assay with DU-145 prostate is 108%; with K-562 leukemia it was 104%; in the assay with MALME-3M melanoma, 86.6%; in the assay with MDA-MB-231 breast, 82.8%; with RXF 393 renal, 109%; with SF-268 CNS, 92.4%. Also, the growth with SF-295 CNS was 94.6%; with SF-539 CNS, 94.7%; with UACC-257 melanoma, 95.9%; with M14 melanoma it was 98.2%.
As for `O=C(/C=C/c1ccccc1)c1cccs1`, the growth was 97.8% and 93.1% in the assay on DU-145 prostate; 106% and 71.2% in the assay with K-562 leukemia; 119% in the assay on MALME-3M melanoma; 111% and 109% in the assay on MDA-MB-231 breast; 106% and 102% with RXF 393 renal; 98.4% and 98.3% in the assay with SF-268 CNS. The growth in the assay with SF-295 CNS is 97.7% and 95.1%; in the assay on SF-539 CNS it was 105% and 111%; in the assay with UACC-257 melanoma, 96.3% and 106%; in the assay with M14 melanoma, 98.1% and 112%.
On to `O=C(CCl)N(O)c1ccc(/C=C/c2ccccc2)cc1`, for which the growth in the assay on DU-145 prostate was 90.3% and 86.6%; in the assay with K-562 leukemia it was 64% and 46.1%; with MALME-3M melanoma, 95.3% and 84.2%; in the assay on MDA-MB-231 breast, 82.1% and 66.5%; in the assay on RXF 393 renal, 99.9% and 71.3%; in the assay on SF-268 CNS, 84.7% and 72.8%. The growth was 95.5% and 80.9% in the assay on SF-295 CNS; 94.3% and 93.4% in the assay on SF-539 CNS; 103% with UACC-257 melanoma; 75% and 71.8% with M14 melanoma.
Take `COc1ccc(Nc2ncnc3ccc(-c4cncc(NS(C)(=O)=O)c4)cc23)cc1Cl`: the growth with DU-145 prostate is 46.9%; in the assay with K-562 leukemia it was 28.1%; in the assay with MALME-3M melanoma, 36.2%; in the assay with MDA-MB-231 breast, 21.6%; in the assay with RXF 393 renal it was 26.8%; in the assay with SF-268 CNS, 24.9%. Further, the growth with SF-295 CNS was 55.8%; in the assay on SF-539 CNS it was 18.9%; in the assay with UACC-257 melanoma it was 37%; in the assay on M14 melanoma, 51.5%.
In the case of `COc1ccc(/C=C/C(=O)c2cc3c(N)c(C(=O)Nc4ccccc4Cl)sc3nc2C)cc1`, the growth was 46.3% with DU-145 prostate; 38.9% in the assay with K-562 leukemia; 21% in the assay on MALME-3M melanoma; 33.8% with MDA-MB-231 breast; -3.54% (active) in the assay on RXF 393 renal; 53.3% with SF-268 CNS. Further, the growth in the assay with SF-295 CNS was 48.5%; in the assay with SF-539 CNS, 36.2%; with UACC-257 melanoma, 63.8%; in the assay with M14 melanoma it was 12.1%.
